This is a sample that favours compounds with a hit; in the whole collection about 9.4% have one here.
SMN2 splice enh = increases expression of the SMN2 splice variant; Potency, µM (highest dose often 46.1 µM), without a hit: top-dose activity change, positive = activation, hits mostly activators; HEK293 SMN2-luciferase splicing reporter, luminescence, 30-36 h; 210,000 compounds, 2.8% hits; further: % of control where 0% means no effect; nearly all actives have a fitted effect of over 55% in size
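HEK293 cells carry an SMN2 […]–luciferase reporter in which exon 7 inclusion puts luciferase in frame. Cells were plated 10-12 h before compound addition, then incubated 30-36 h at 37C. ONE-Glo luminescence was read; sodium butyrate at 4.5 mM final served as control.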
NPC1 promoter act = activators of NPC1 promoter. Huh7 NPC1 promoter luciferase reporter, 24 h. Potency, µM (titrated, usually from 9.22 µM), without a hit: at the highest dose activation, actives largely listed as activators. 320,000 compounds, 2.4% hits. AID 485313; further: % of control where 0% means no effect; nearly all actives have a fitted effect of over 60% in size
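Quantitative HTS used a cell-based reporter: Huh7 cells stably bearing the NPC1 promoter upstream of luciferase were treated with compounds for 24 h, and promoter activation was read as luminescence.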
ELG1 repair inh = inhibitors of ELG1-dependent DNA repair in HEK293T cells. Potency, µM (highest dose often 46.1 µM), for the others: at the highest dose activity change, negative = inhibition, most hits filed as inhibitors. 330,000 compounds, 2.3% hits. AID 504467. HEK293T ELG1-luciferase reporter, luminescence, 16 h; DNA damage induced by 5-fluorouridine; further: on the % scale 0 is the no-effect control and ±100 the full control effect; nearly all actives have a fitted effect of over 55% in size
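Step one: seed 2,000 cells per well. Step two: pin-transfer compound or DMSO alongside 5-fluorouridine. Step three: incubate 16 hr, 37 °C, 5% CO2. Step four: add ONE-Glo, wait 30 min, read luminescence.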
FLuc modulator = firefly luciferase modulation, counter-screen for miR-21 project | P08659 | purified FLuc, Km substrates, luminescence inhibition | Potency, µM (highest dose often 57.5 µM), for inactives: top-dose activity change, negative = inhibition, actives largely listed as inhibitors | 360,000 compounds, 6.9% hits;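 further: plate controls were vehicle for no effect and reference inhibitor for full effect; nearly all actives have a fitted effect of over 55% in size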
Target sequence (P08659 whole entry, looked up): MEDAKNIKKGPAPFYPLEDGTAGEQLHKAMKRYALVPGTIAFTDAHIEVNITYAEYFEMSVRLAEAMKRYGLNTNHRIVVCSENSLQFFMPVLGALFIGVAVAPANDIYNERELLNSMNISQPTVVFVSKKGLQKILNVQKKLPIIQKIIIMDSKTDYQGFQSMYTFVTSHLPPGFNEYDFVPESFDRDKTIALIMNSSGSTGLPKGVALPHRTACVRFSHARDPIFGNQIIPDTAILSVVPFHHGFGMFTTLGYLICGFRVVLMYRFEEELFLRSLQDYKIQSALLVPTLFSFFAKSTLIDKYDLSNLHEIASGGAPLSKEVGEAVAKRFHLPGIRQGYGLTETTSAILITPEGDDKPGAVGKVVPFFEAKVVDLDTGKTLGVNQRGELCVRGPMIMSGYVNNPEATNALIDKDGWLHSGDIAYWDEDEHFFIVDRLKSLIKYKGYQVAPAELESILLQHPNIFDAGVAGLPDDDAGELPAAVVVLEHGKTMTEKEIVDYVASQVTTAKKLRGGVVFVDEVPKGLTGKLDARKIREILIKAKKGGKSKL
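Purified P. pyralis luciferase (10nM final) with 10uM D-luciferin and 10uM ATP (Km levels) in 50mM Tris acetate pH 7.5, 10mM Mg acetate, 0.01% Tween-20, 0.05% BSA; qHTS 6-point titration, ~60 µM downward; luminescence read.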
ELG1 genotox = genotoxicity induction in ELG1-luciferase HEK293T cells; Potency, µM (top dose mostly 46 µM), for inactives: at the highest dose activity change, positive = activation, most hits filed as activators; 330,000 compounds, 1.3% hits; AID 504466; HEK293T ELG1-luciferase reporter, luminescence, 16 h; further: % of control where 0% means no effect; nearly all actives have a fitted effect of over 60% in size
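Genotoxicity was scored as increased ELG1-luciferase reporter signal, measured by ONE-Glo luminescence (30 min, room temperature). Compound or vehicle exposure of the HEK293T reporter cells lasted 16 hr at 37°C.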
Rab9 prom act = Rab9 promoter activation | Potency, µM (titrated, usually from 9.22 µM), for the others: at the top dose activation, negative = inhibition, actives largely listed as activators | Huh7 Rab9 promoter-luciferase reporter, luminescence, 24 h | AID 485297 | 320,000 compounds, 2.8% hits; further: % of control where 0% means no effect; nearly all actives have a fitted effect of over 60% in size
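Luciferase signal after 10 min detection reagent at ambient indicates Rab9 promoter upregulation; stably transfected Huh7 cells were treated 24 h with compound in DMSO at 37 °C, 5% CO2.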
Starred values were filed as active, the others as inactive. The call rests on the fitted dose curve; in most records, active means well fitted curve in the direction sought with a large enough effect; inconclusive means small, poorly fitted or top-dose-only effect, or another doubt; inactive means no such curve, though single readings can be large; an effect the other way counts as inactive or inconclusive. Potency means the concentration at half of the fitted maximal effect.

Screening CC(C)(C)c1ccc(-c2cc(-c3ccccc3O)[nH]n2)cc1 returned NPC1 promoter act 0.32µM*, ELG1 repair inh inconclusive, FLuc modulator 0.76µM*, ELG1 genotox 0.58µM* and Rab9 prom act 0.28µM*.
Screening Cc1ccc2nc(/C(C#N)=C\c3ccc(N4CCCCC4)c([N+](=O)[O-])c3)[nH]c2c1 returned SMN2 splice enh 10% and FLuc modulator -17%.
For Cc1ccc(CCNC(=O)c2sc3ncccc3c2-n2c(C)ccc2C)cc1 the results were FLuc modulator -11%.
Screening O=C(CSc1nnc(-c2ccccc2F)o1)N1CCNC1=O returned NPC1 promoter act 2.5µM*, ELG1 repair inh inconclusive, FLuc modulator 13µM*, ELG1 genotox inconclusive and Rab9 prom act 3.2µM*.
Screening O=C(O)COc1ccccc1/C=N/NC(=O)CNC(=O)c1ccco1 returned NPC1 promoter act -6%, ELG1 repair inh 19%, FLuc modulator 3%, ELG1 genotox 4% and Rab9 prom act -1%.
Screening CCc1ccc(/C=C2\SC(N3CCCC3)=NC2=O)cc1 returned SMN2 splice enh -38%, NPC1 promoter act -1%, ELG1 repair inh -14%, FLuc modulator 17µM*, ELG1 genotox 3% and Rab9 prom act -5%.
For COc1ccc(/C=N/Nc2cc(C)nc(N3CCOCC3)n2)cc1OC the results were NPC1 promoter act 9%, ELG1 repair inh 3%, FLuc modulator 6.7µM*, ELG1 genotox 2% and Rab9 prom act 17%.
For COc1ccccc1NC(=O)C1CCN(C(=O)c2sc3nc[nH]c(=O)c3c2C)CC1 the results were FLuc modulator -3%.
`COC(=O)c1ccc2c(c1)C(=O)/C(=C/c1ccc(C)cc1)O2` gave SMN2 splice enh 11µM*, NPC1 promoter act inconclusive, ELG1 repair inh inconclusive, FLuc modulator inconclusive, ELG1 genotox 15% and Rab9 prom act inconclusive.
`COc1ccc(-c2noc(-c3ccc(NC4CCCC4)c([N+](=O)[O-])c3)n2)cc1OC` gave FLuc modulator 13µM*.
Screening COc1ccc(C)c2sc(N(Cc3cccnc3)C(=O)CCc3ccccc3)nc12 returned FLuc modulator -2%.
`Cc1cccc(/C(N)=N/OC(=O)Cc2ccccc2)c1` gave SMN2 splice enh 11%, NPC1 promoter act 14%, ELG1 repair inh inconclusive, FLuc modulator 15µM*, ELG1 genotox inconclusive and Rab9 prom act 20%.
`CCOc1ccc(-n2c(=O)c3c(C)c(C)sc3n(CC(=O)C(C)(C)C)c2=O)cc1` gave SMN2 splice enh -30% and FLuc modulator 5%.
For COc1ccc(NC(=O)c2ccco2)cc1NC(=O)C(C)(C)Oc1ccc(Cl)cc1 the results were SMN2 splice enh -18% and FLuc modulator -18%.
`COC(=O)c1ccc(CSc2nc3sc(C(=O)O)c(C)c3c(=O)[nH]2)cc1` gave SMN2 splice enh -8%, NPC1 promoter act 0%, ELG1 repair inh 8%, FLuc modulator inconclusive, ELG1 genotox 1% and Rab9 prom act 0%.
`Cc1ccc(S(=O)(=O)N(C)C)cc1NC(=O)c1c(-c2c(F)cccc2Cl)noc1C` gave NPC1 promoter act -2%, ELG1 repair inh 26µM*, FLuc modulator 2%, ELG1 genotox 0% and Rab9 prom act 1%.
